Experimental data taken from PubChem BioAssay (NCATS).
Records with an inconclusive call do not appear. A call without a number means that no potency is given here. The source made the active and inactive calls. Calls come from the whole dose curve; as a rule, active = well fitted inhibition curve with a large enough effect; inconclusive = small, poorly fitted or top-dose-only effect; inactive = flat fitted curve, though single readings scatter.

These molecules were tested against Calcium and integrin-binding protein 1 (Homo sapiens) (UniProt Q99828) (assay: Primary qHTS for Identification of Calcium Integrin Binding Protein 1 (CIB1) Competitor (AID 1508620;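 note: GST tagged CIB1 binding a fluorescein labelled alphaIIb integrin peptide tracer; top concentration of the series differs between compounds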)). Settings: CIB1-GST / FITC-alphaIIb peptide fluorescence polarization; series mostly up to 114 µM.
Calcium and integrin-binding protein 1 (Homo sapiens), sequence (Q99828 whole entry, looked up): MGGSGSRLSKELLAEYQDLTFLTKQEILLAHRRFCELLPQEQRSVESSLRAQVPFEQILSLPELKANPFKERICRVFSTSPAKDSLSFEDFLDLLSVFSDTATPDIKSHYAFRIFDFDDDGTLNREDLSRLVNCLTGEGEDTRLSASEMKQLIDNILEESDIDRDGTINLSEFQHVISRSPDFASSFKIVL
In short: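 Fluorescence polarization competition: CIB1-GST (1 uM final) preincubated with compound 15 min at room temperature, then FITC-labeled alphaIIb peptide (100 nM final) added for another 15 min. Polarization read at Ex 480/Em 540.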
In the case of `COc1c(/C=C/C(C)(C)O)ccc2c1C(=O)OCc1cc(C)cc(O)c1O2`, the Potency is reported as “inactive”. `CC1CC(O)C2(OC1=O)OC1C(O)C3C4CCC5CC(OC6OC(CO)C(O)C(O)C6OC6OC(C)C(O)C(O)C6O)CCC5(C)C4CCC3(C)C1C2C` (configuration not stated) was tested, and the Potency was “inactive”. `C=CC1C(OC2OC(CO)C(O)C(O)C2O)OC=C(C(=O)OC)C1CC(=O)OCC1C(C)C(O)CC1C(CO)COC(=O)CC1C(C(=O)O)=COC(OC2OC(CO)C(O)C(O)C2O)/C1=C\C` (configuration not stated) was tested, and the Potency was “inactive”. With `CN(C)CC1CCOC1(c1ccccc1)c1ccccc1` (configuration not stated) the Potency was “inactive”. With `O=C(CC1C(=O)Nc2ccccc21)OC[C@H]1O[C@@H](OCCc2ccc(O)cc2)[C@H](O)[C@@H](O)[C@@H]1O` (some centres not stated) the Potency was “inactive”. With `O=c1[nH]ccc2cc(OC3CCNCC3)ccc12` the Potency was “inactive”. With `CC1CCC23COC(=O)C2=CC(O)CC3C1(C)CCC1=CC(O)OC1=O` (configuration not stated) the Potency was “inactive”. In the case of `Cc1ccc(Cc2c(C)nc3nc(SCC(=O)NCCN4CCNCC4)nn3c2C)cc1`, the Potency is reported as “inactive”. With `CCCCOC(=O)NC(=O)C1c2ccccc2Oc2ccccc21` the Potency was “inactive”. In the case of `CCOC(=O)Nc1cc(-c2ccc(C)c(NS(C)(=O)=O)c2)nn2c(C)nnc12`, the Potency is reported as “inactive”. For `COC(=O)CC(O)CC(O)/C=C/c1c(C)ccc2c1C(O)CC(C)C2` (configuration not stated), the Potency was “inactive”. In the case of `Cc1csc(NC(=O)c2ccc(COc3cccc(Cl)c3)o2)n1`, the Potency is reported as “inactive”.
